The nature of experiment [1]: Cell Viability - HUV-EC-C (AID 542).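 Also: cells exposed to compound for 40 hours; % is scaled to controls: 0 for no effect and ±100 for the full control effect; nearly all actives have a fitted effect of over 35% in size.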 Particulars: HUV-EC-C endothelial cell viability, qHTS; series mostly up to 92.2 µM. In a few lines:
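qHTS cytotoxicity: HUV-EC-C, 1000 cells/well, 5 hr settle, compound 40 hr 37 °C, CellTiter-Glo, luminescence. AC50 via Hill equation.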
In general terms: Quantitative high-throughput screening tests each substance at several concentrations.

A short description of experiment [2]: Cell Viability - Mesenchymal (AID 546).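 Also: cells exposed to compound for 40 hours before reading; 0% = DMSO only and -100% = 100 µM tamoxifen.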 Particulars: mesenchymal cells viability, qHTS; series mostly up to 91.7 µM. In a few lines: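 Normal human renal glomerulus-derived kidney mesenchymal cells, 1000 per well in complete medium, were treated with compounds for 40 hr at 37 °C. Viability was read as intracellular ATP by CellTiter-Glo luminescence; AC50 values came from Hill-equation fits of qHTS concentration-response data.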

A short description of experiment [3]: Cellular Toxicity (caspase-3) MRC-5 (AID 659). Particulars: MRC-5 cells, luminescence, normalized: DMSO 0%, 10 µM staurosporine 100%; series mostly up to 91.7 µM. In a few lines:
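Luminescence from caspase-cleaved aminoluciferin substrate (Caspase-Glo 3/7, 1 hr RT) reports caspase 3/7 activity in MRC-5 lung fibroblasts after 16 hr compound exposure. Normalized to DMSO basal and 10 uM staurosporine as 100%; AC50 from Hill fits.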

Experiment [4] can be described thus: Cellular Toxicity (caspase-3) SK-N-SH (AID 661). To be noted: SK-N-SH caspase-3 activation, qHTS; series mostly up to 91.7 µM. In a few lines:
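Human neuroblastoma SK-N-SH, 1500 cells/well, 5 hr pre-incubation, then compound 16 hr, 37 °C. Caspase-Glo 3/7 reagent, 1 hr RT, luminescence. Norm. to DMSO/10 uM staurosporine; Hill-fit AC50.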

The nature of experiment [5]: Cellular Toxicity (caspase-3) NIH 3T3 (AID 666).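 Also: caspase signal read after 16 h compound exposure; 0% = DMSO basal and 100% = 100 µM tamoxifen stimulation.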 Particulars: NIH 3T3 caspase-3 activation, apoptosis/toxicity; series mostly up to 92.2 µM. Summed up:
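Luminescence from aminoluciferin released by caspase-3/7 cleavage of a peptide substrate served as read-out. Mouse fibroblast NIH 3T3 cells were exposed to compounds over a concentration range for 16 hours, and AC50 values came from standard Hill modelling.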

Experiment [6] can be described thus: Cell Viability - LYMP2-017 (AID 972).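 Also: cells exposed to compound for 24 hours at 37 °C; % is scaled to controls: 0 for no effect and ±100 for the full control effect; nearly all actives have a fitted effect of over 55% in size.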 To be noted: LYMP2-017 lymphoblastoid cell viability; series mostly up to 92.2 µM. Summed up: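 2500 cells/well, 5 h 37 C; cpd 24 h 37 C in complete medium; CellTiter-Glo, 30 min RT; luminescence (ATP). AC50 via Hill fit, qHTS.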
Experiment [7] is described as follows: Cell Viability - LYMP2-021 (AID 974).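 Also: compound exposure lasts 24 hours at 37 °C; % is scaled to controls: 0 for no effect and ±100 for the full control effect; nearly all actives have a fitted effect of over 55% in size.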 To be noted: LYMP2-021 lymphoblastoid cells viability; series mostly up to 92.2 µM. In a few lines: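 Plate 2500 lymphoblastoid cells per well and incubate 5 hr at 37 C. Add compounds over a concentration range and incubate 24 hr at 37 C. Add CellTiter-Glo, wait 30 min at room temperature, read luminescence.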
The nature of experiment [8]: Cell Viability - LYMP2-023 (AID 975).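 Also: cellular ATP measured by luciferase luminescence as viability proxy; cells exposed to compound for 24 hours at 37 °C; plate controls were DMSO only for no effect and 92 µM tetraoctylammonium bromide control for full effect; nearly all actives have a fitted effect of over 55% in size.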 Particulars: LYMP2-023 lymphoblastoid cell viability; series mostly up to 92.2 µM. Summed up:
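2500 cells/well, 5 hr 37 C; cpd 24 hr 37 C; CellTiter-Glo, 30 min RT; luminescence. qHTS conc-response, Hill fit -> AC50. Pos ctrl tetraoctylammonium bromide.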

The nature of experiment [9]: Cell Viability - LYMP2-006 (AID 978).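 Also: cells exposed to compound for 24 hours; % is scaled to controls: 0 for no effect and ±100 for the full control effect; nearly all actives have a fitted effect of over 60% in size.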 Particulars: LYMP2-006 lymphoblastoid cell viability, qHTS; series mostly up to 92.2 µM. In a few lines:
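Cells are seeded at 2500 per well and rested 5 hr at 37 C. Compounds are added across a concentration series for 24 hr at 37 C, after which ATP is quantified by luciferase luminescence.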

The nature of experiment [10]: Cell Viability - LYMP2-026 (AID 989).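 Also: cells exposed to compound for 24 h at 37 °C; % is scaled to controls: 0 for no effect and ±100 for the full control effect; nearly all actives have a fitted effect of over 50% in size.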 Particulars: LYMP2-026 lymphoblastoid cell viability, qHTS; series mostly up to 92.2 µM. Summed up:
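Luminescent ATP signal (CellTiter-Glo, 30 min room temperature) measures viable lymphoblastoid cells after 24 hr compound treatment at 37 C. Decreased ATP reflects acute toxicity; AC50 values come from Hill-equation modeling.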

Experiment [11] has as its target Retinoic acid receptor RXR-alpha (Homo sapiens) (UniProt P19793). Put plainly: qHTS assay for small molecule agonists of retinoid X receptor alpha signaling (AID 588544; calls by dose curve;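 also: 0% = DMSO basal wells and 100% = reference agonist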). To be noted: HEK293T RXRa-UAS-bla, beta-lactamase reporter, 18 h; series mostly up to 76.7 µM.
Experiment [12] in a line: qHTS assay for small molecule activators of the p53 signaling pathway (AID 651743; active = well fitted activation curve with a large enough effect in the signal ratio, not every such curve was filed as active; the % refers to the signal ratio; also: potency is read from the fitted curve at half-maximal effect; as to activation: % of control where 0% means no effect). To be noted: HCT-116 p53RE-bla, beta-lactamase FRET ratio, 16 h; activation: active compounds read high. Summed up: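 Cell-based beta-lactamase reporter (p53 response elements, HCT-116 background). After a 5-hour preincubation, cells received compound for 16 hours at 37 C; substrate development ran 2 hours at room temperature.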

Experiment [13] is described as follows: qHTS assay for small molecule disruptors of the mitochondrial membrane potential - 5 hr assay (AID 651755; calls by dose curve; also: % is scaled to controls: 0 for no effect and ±100 for the full control effect; nearly all actives have a fitted effect of over 40% in size). Particulars: JC-1-type ratio dye; series mostly up to 92.2 µM. Summed up: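 HepG2 cells, attached overnight at 37C, were exposed to compound or DMSO for 5 hr at 37C, 5% CO2. Mito-MPS dye was then added for 30 min, and fluorescence read at 490/535 nm (monomers) and 540/590 nm (aggregates).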

Experiment [14] in a line: qHTS assay for small molecule agonists of the antioxidant response element (ARE) signaling pathway measured by Nrf2-dependant transcriptional activity (AID 720636; active = well fitted curve in the direction sought with a large enough effect in the repeat runs; an effect the other way counts as inactive or inconclusive; also: % of control where 0% means no effect). Particulars: ARE-luc HepG2, Nrf2 luciferase reporter, 16 h; series mostly up to 92.4 µM. Summed up: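 First, ARE-luc HepG2 cells attached for 6 hr at 37 C in 1% dialyzed FBS medium. Next, compound or DMSO was added and incubated 16 hr. Finally, ONE-Glo reagent was added and luminescence measured after 30 min.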

Experiment [15] in a line: Cell Viability - LYMP2-004 (AID 966).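 Also: plate controls were DMSO only for no effect and tetraoctylammonium bromide control for full effect; nearly all actives have a fitted effect of over 65% in size.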 Particulars: LYMP2-004 lymphoblastoid cell viability, qHTS; series mostly up to 92.2 µM. Summed up: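 Cells seeded 2500/well, rested 5 hr at 37 C, dosed across a concentration series, incubated 24 hr at 37 C, then CellTiter-Glo added for 30 min at room temperature and luminescence read. Hill fitting gave AC50.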
The nature of experiment [16]: Cell Viability - LYMP2-007 (AID 979).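 Also: cells exposed to compound for 24 h before reading; 0% = DMSO only and the negative end = 92 µM tetraoctylammonium bromide; nearly all actives have a fitted effect of over 60% in size.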 Particulars: LYMP2-007 lymphoblastoid cell viability; series mostly up to 92.2 µM. In a few lines: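 Luminescent ATP signal (CellTiter-Glo) serves as the viability read-out after 24 hr compound treatment of lymphoblastoid cells in complete medium at 37 C. Concentration-response data were fitted to the Hill equation to give AC50 values.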

Experiment [17] is described as follows: Cell Viability - LYMP2-014 (AID 983).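 Also: cells exposed to compound for 24 h at 37 °C; plate controls were DMSO only for no effect and 92 µM tetraoctylammonium bromide for full effect; nearly all actives have a fitted effect of over 50% in size.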 To be noted: LYMP2-014 lymphoblastoid cells, viability qHTS; series mostly up to 92.2 µM. In a few lines: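 Luminescent ATP signal (CellTiter-Glo, 30 min at room temperature) serves as the viability read-out after 24 hr compound exposure at 37 C. Cells were seeded at 2500 per well and settled 5 hr beforehand.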
Experiment [18] concerns the target Voltage-gated inwardly rectifying potassium channel KCNH2 (Homo sapiens) (UniProt Q12809). As to the kind of experiment: qHTS Assay for Small Molecule Inhibitors of the Human hERG Channel Activity (AID 588834).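 Also: top concentration of the series differs between compounds; % is scaled to controls: 0 for no effect and ±100 for the full control effect; lower thallium flux fluorescence means stronger hERG block; nearly all actives have a fitted effect of over 50% in size.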 To be noted: U2OS BacMam hERG, FluxOR thallium flux fluorescence; series mostly up to 92.2 µM. Summed up: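 hERG-BacMam U2OS, 2000 cells/well; 0.7X FluxOR loading 1 hr RT dark; cpd ~10 min 37 °C; stim buffer; FDSS fluorescence 2 min @ 1 s; AC50 Hill fit.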

Experiment [19] is described as follows: qHTS assay for environmental chemicals that activate the Aryl hydrocarbon Receptor (AhR) signaling pathway (AID 651777). Also: % of control where 0% means no effect; nearly all actives have a fitted effect of over 15% in size. To be noted: 1A2-DRE human hepatoma cells, luciferase, 24 h; activation: active compounds read high. In a few lines:
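AhR activation is scored as a rise in luciferase from a stable DRE–CYP1A2 promoter construct in human hepatoma cells. Treatment lasts 24 hr at 37 C; detection uses One-Glo after 30 min at room temperature.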

Experiment [20] in a line: Cell Viability - HepG2 (AID 433; calls by dose curve;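 also: potency is read from the fitted curve at half-maximal effect; cells exposed to compound for 40 hours; potency for ATP loss meaning cytotoxicity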). To be noted: qHTS. In a few lines:
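Read-out is luciferase-based quantitation of cellular ATP as a measure of viable HepG2 cells after 40 h treatment at 37 °C. Signal decrease is scaled between DMSO-only and 100 uM tamoxifen controls, with AC50 fitted by the Hill equation.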

“And” between values parts separate entries of the source, which are not always exact repeats. Identical values can stand only once. Values without a mark were called inactive. Results filed as inconclusive are left out. The source made the active and inactive calls. Unless noted, calls follow the shape of the dose curve; as a rule, active = well fitted curve in the direction sought with a large enough effect; inconclusive = small, poorly fitted or top-dose-only effect, or another doubt; inactive = no such curve, though single readings can be large; an effect the other way counts as inactive or inconclusive. Some results are limits rather than exact numbers.

Chain of Voltage-gated inwardly rectifying potassium channel KCNH2 (Homo sapiens) (Q12809 whole entry, looked up): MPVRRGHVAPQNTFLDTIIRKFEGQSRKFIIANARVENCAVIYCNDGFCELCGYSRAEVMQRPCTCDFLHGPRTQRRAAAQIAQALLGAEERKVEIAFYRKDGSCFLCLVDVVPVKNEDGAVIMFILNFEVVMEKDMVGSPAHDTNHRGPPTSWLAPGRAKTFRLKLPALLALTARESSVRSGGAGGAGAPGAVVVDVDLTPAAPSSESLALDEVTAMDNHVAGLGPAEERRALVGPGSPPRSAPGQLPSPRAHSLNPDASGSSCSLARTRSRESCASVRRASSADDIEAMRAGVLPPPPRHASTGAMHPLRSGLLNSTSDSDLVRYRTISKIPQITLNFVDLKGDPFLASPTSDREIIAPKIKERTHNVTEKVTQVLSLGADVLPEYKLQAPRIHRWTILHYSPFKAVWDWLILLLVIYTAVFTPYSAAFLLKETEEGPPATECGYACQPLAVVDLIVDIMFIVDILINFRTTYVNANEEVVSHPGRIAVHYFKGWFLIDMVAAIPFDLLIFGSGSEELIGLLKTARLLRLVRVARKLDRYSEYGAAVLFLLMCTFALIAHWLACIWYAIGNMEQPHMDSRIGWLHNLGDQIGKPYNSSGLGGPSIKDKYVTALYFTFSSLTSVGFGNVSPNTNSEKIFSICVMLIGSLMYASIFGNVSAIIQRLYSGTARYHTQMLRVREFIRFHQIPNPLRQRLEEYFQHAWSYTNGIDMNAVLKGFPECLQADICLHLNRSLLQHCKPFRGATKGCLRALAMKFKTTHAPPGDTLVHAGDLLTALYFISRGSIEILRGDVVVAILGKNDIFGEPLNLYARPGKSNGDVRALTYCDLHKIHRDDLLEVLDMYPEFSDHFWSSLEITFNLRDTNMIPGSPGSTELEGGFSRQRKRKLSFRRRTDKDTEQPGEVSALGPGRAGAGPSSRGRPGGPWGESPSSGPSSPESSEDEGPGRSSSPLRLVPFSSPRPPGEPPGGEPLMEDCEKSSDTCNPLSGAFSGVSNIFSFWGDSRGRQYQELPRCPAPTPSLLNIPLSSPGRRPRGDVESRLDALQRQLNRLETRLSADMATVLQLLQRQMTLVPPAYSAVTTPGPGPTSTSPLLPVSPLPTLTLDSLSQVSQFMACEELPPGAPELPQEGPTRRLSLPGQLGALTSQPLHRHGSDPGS
Chain of Retinoic acid receptor RXR-alpha (Homo sapiens) (P19793 whole entry, looked up): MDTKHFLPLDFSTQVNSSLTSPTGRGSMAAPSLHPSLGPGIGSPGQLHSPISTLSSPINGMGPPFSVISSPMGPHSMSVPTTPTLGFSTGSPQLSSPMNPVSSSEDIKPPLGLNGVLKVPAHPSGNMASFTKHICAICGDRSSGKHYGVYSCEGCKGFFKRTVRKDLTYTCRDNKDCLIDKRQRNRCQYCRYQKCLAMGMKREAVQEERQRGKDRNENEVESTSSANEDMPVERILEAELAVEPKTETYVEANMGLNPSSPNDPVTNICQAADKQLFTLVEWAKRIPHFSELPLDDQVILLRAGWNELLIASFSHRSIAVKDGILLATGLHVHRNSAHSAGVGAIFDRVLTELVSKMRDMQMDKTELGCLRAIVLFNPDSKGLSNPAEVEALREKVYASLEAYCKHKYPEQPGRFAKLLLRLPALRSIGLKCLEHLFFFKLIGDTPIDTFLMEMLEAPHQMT

With `Oc1cccc(Cl)c1`, the Potency result in [1], in [2], in experiment [4], in experiment [5], in [6] and in [7] was “inactive” in each case. For the same compound, the Potency entry in experiment [8], in experiment [9], in experiment [10], in experiment [13] and in experiment [14] was “inactive” each time. Moreover, the compound was classed as inactive in [3] and in [11]. Also, the activation in experiment [12] is 0.857%.

For the compound `CCC(Cl)[N+](=O)[O-]` (centres undefined), the Potency entry in experiment [1], in experiment [4], in experiment [5], in experiment [15], in experiment [6] and in experiment [7] was “inactive” throughout. The Potency entry in experiment [8], in experiment [9], in experiment [16], in experiment [17], in experiment [10] and in experiment [18] was “inactive” in each case. Also, the Potency entry in experiment [13] and in experiment [14] was “inactive” throughout. Besides, the compound was classed as inactive in [3] and in experiment [11]. The results for the activation in experiment [12] and in experiment [19] were -1.08% and -0.0264%, respectively.

In the case of `C=CC(=O)OCCN(C)C`, in experiment [20], the Potency is more than 92 µM. The Potency result in experiment [2], in [4], in [5], in [15], in experiment [6] and in [9] was “inactive” each time. Besides, the Potency entry in experiment [16], in experiment [17], in [10] and in [14] was “inactive” in each case. The result in experiment [3] and in experiment [11] was inactive. For the same compound, the activation in [12] is 0.0499%; in [19], 0.563%.

`Oc1cc(Cl)c(Cl)c(Cl)c1`: the Potency is 59.9 µM (active) in [20] and 44.7 µM (active) in [12]. Further, the Potency entry in experiment [4], in [17], in experiment [18] and in experiment [14] was “inactive” in each case. Further, the activation in [19] was 1.76%.

On to `C=CC#N`, for which the Potency in experiment [20] was more than 92 µM. In addition, the Potency entry in experiment [2], in experiment [4], in experiment [5], in [15], in experiment [6] and in experiment [7] was “inactive” in each case. In addition, the Potency result in [8], in [9], in experiment [16], in experiment [10], in experiment [18] and in experiment [13] was “inactive” each time. Also, the Potency result in experiment [14] was “inactive”. Moreover, the call in experiment [3] and in experiment [11] was inactive. Moreover, the values for the activation in experiment [12] and in [19] were -2.66% and 2.03%, respectively.

As to `Cc1cccc(N)c1C`, the Potency result in experiment [1], in experiment [5], in experiment [15], in experiment [7], in experiment [8] and in experiment [9] was “inactive” each time. Moreover, the Potency result in experiment [16], in [17], in experiment [18], in [13] and in experiment [14] was “inactive” each time. Moreover, the call in experiment [3] and in [11] was inactive. Moreover, the activation in experiment [12] was 12.1%.

As for `O=Cc1ccc2c(c1)OCO2`, the Potency in experiment [20] is more than 92 µM. The Potency result in experiment [1], in experiment [2], in experiment [15], in [6], in experiment [7] and in [8] was “inactive” throughout. Besides, the Potency result in experiment [9], in experiment [17], in [10], in [18] and in experiment [13] was “inactive” throughout. Further, the outcome in experiment [3] and in experiment [11] was inactive. For the same compound, the activation in experiment [19] was -0.902%.

Consider `ClCc1ccccn1`, for which, in experiment [20], the Potency was more than 92 µM. Moreover, the Potency result in [1], in experiment [2], in [4], in experiment [5], in experiment [6] and in [7] was “inactive” throughout. The Potency entry in [8], in experiment [9], in [17], in experiment [10], in experiment [18] and in experiment [13] was “inactive” in each case. The call in experiment [3] and in experiment [11] was inactive. Besides, the activation in [12] is -0.689% and -0.994%.

Take `COc1ccccc1N`: the Potency in experiment [20] was more than 92 µM. Further, the Potency entry in [1], in experiment [2], in experiment [4], in [5], in experiment [15] and in experiment [6] was “inactive” in each case. Also, the Potency result in [7], in experiment [8], in experiment [16], in [17], in experiment [10] and in [13] was “inactive” throughout. Also, the Potency entry in experiment [14] is “inactive”. The result in experiment [3] and in experiment [11] was inactive. Also, the activation in experiment [19] is -0.373%.
